Data: PubChem BioAssay (NCI)
About 83,000 compounds went through this panel and 20% of them were active in at least one assay; those are over-represented in the sample as a whole.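 Growth was measured after 48 h exposure to one concentration of compound in 96-well plates. Values under 10 count as active.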 The source made the active and inactive calls.

tested on: MDA-MB-468 breast; assay: NCI-60 one-dose screen, 48 h (100 = growth as untreated, 0 = no growth, -100 = all killed); conditions: 10 µM unless noted

| Compound | growth |
| --- | --- |
| Fc1ccc(Oc2ccc(Nc3ncnc4onc(-c5ccccc5)c34)cc2)cc1 | 101% (inactive) |
| Cn1c2ccccc2c2c3c(c4c5ccccc5n(C)c4c21)C(=O)OC3 | 101% (inactive) |
| O=C1Nc2ccc(Br)cc2/C1=N/c1nc(-c2ccccc2)cs1 | 99.8% (inactive) |
| Clc1cc(Cl)cc(N2N=C(c3cccc(Nc4ccncc4)c3)CC2c2ccccc2)c1 (centres undefined) | 37.9% (inactive) |
| N/C(=N\C(N)=N\c1nc2ccccc2s1)c1ccnc(Br)c1 | 96.6% (inactive) |
| COC(=O)c1cc2oc(/C=N/NC(=O)c3cc4oc(-c5cccc(C(F)(F)F)c5)cc4[nH]3)cc2n1Cc1ccccc1 | 106% (inactive) |
| COc1cccc(Nc2nc(NCCO)c3ccccc3n2)c1 | 75.7% (inactive) |
| C=C1C(=O)O[C@H]2[C@H]1CC/C(COC(=O)NCc1cn(C)c3ccccc13)=C\CC[C@@]1(C)O[C@@H]21 | -38.4% (active) |
| O=C1C2=C(CCN(Cc3ccccc3)C2)N2CCN=C2N1Cc1ccc(C(F)(F)F)cc1 | 8.96% (active) |
| Cc1nn(C)c2ncnc(N/N=C/c3cccc(O)c3O)c12 | -11% (active) |
| COc1cccc(-c2nc3sccn3c2-c2ccnc(NCCCNS(=O)(=O)c3ccc(Cl)cc3)c2)c1 | 34.3% (inactive) |
| CCCCN1CCN(c2ccc3nc(-c4ccc5nc(-c6cc(OC)c(OC)c(OC)c6)[nH]c5c4)[nH]c3c2)CC1 | 45.7% (inactive) |
| O=C(O)CC(Cl)C(Cl)CC(=O)O (centres undefined) | 114% (inactive) |
| COc1ccccc1/C=C1\COc2ccc(O)c(O)c2C1=O | 12.6% (inactive) |
